# Where “and” joins values, the source holds several entries; their conditions need not be identical. Identical values can stand only once. Results filed as inconclusive are left out. A call without a number means that no potency is given here. Where a structure was tested more than once in an assay, its records may differ in their call. Calls of active or inactive are those of the source. Calls follow the shape of the dose curve; as a rule, active = well fitted curve in the direction sought with a large enough effect in the repeat runs; inconclusive = weak or mixed curves; inactive = no such curve, though single readings can be large; an effect the other way counts as inactive or inconclusive.
# What was measured:
# [1] = A CellTox Green Cytotoxicity Assay to monitor cytotoxicity in HEK293 cells - 40 hour (AID 1224871); also: nearly all actives have a fitted effect of over 45% in size; also: potency is read from the fitted curve at half-maximal effect
# Procedure, shortened: (§1)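 Seeding of HEK293 cells together with cytotoxicity dye preceded a 5 h incubation at 37 C/5% CO2. Test compounds in DMSO were then added and fluorescence monitored across 40 h.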
# [2] = qHTS RealTime-Glo MT Cell Viability Assay in HEK293 cells - 16 hour (AID 1224872); also: nearly all actives have a fitted effect of over 50% in size; also: potency is read from the fitted curve at half-maximal effect
# Procedure, shortened: (§2)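 Viability tracked continuously by luminescence as live cells reduce a prosubstrate for NanoLuc; HEK293 cells preincubated 5 h, compound-treated at 37 C, and read at 0, 8, 16, 24, 32 and 40 h.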
# [3] = qHTS RealTime-Glo MT Cell Viability Assay in HepG2 cells - 8 hour (AID 1224873); also: nearly all actives have a fitted effect of over 55% in size
# Procedure, shortened: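 HepG2 cells mixed with RealTime-Glo MT reagents (NanoLuc plus cell-permeant prosubstrate) were seeded at 600 cells/well, incubated 5 h at 37 C/5% CO2, then pinned with compounds in DMSO; nonlytic luminescence tracked viability during 40 h treatment.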
# [4] = qHTS RealTime-Glo MT Cell Viability Assay in HEK293 cells - 40 hour (AID 1224874); conditions: RealTime-Glo luminescence; max response: stronger effect = lower value; also: nearly all actives have a fitted effect of over 50% in size; also: potency is read from the fitted curve at half-maximal effect
# Procedure, shortened: (§3)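 Tox21 screen in HEK293 using RealTime-Glo MT chemistry, with cells and reagent co-dispensed. Luminescence proportional to viable cell number was captured at intervals during 40 h compound exposure at 37 C.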
# [5] = A CellTox Green Cytotoxicity Assay to monitor cytotoxicity in HEK293 cells - 24 hour (AID 1224875); also: series mostly up to about 77 µM; nearly all actives have a fitted effect of over 45% in size
# Procedure, shortened: as §1
# [6] = A CellTox Green Cytotoxicity Assay to monitor cytotoxicity in HepG2 cells - 16 hour (AID 1224876); also: nearly all actives have a fitted effect of over 45% in size
# Procedure, shortened: (§4)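 Nonlytic assay: viable cells exclude the dye, so fluorescence scales with cell death. HepG2 at 600 cells/well, compounds added after 5 h, signal read across 40 h.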
# [7] = qHTS RealTime-Glo MT Cell Viability Assay in HepG2 cells - 32 hour (AID 1224877); also: nearly all actives have a fitted effect of over 55% in size
# Procedure, shortened: (§5)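 Viability was tracked continuously by NanoLuc luminescence from prosubstrate reduced by living HepG2 cells, at successive time points over 40 h of compound exposure. Cells with reagent were preincubated 5 h at 37 °C before compound addition.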
# [8] = A CellTox Green Cytotoxicity Assay to monitor cytotoxicity in HepG2 cells - 24 hour (AID 1224878); also: nearly all actives have a fitted effect of over 45% in size
# Procedure, shortened: as §4
# [9] = A CellTox Green Cytotoxicity Assay to monitor cytotoxicity in HepG2 cells - 40 hour (AID 1224879); also: nearly all actives have a fitted effect of over 40% in size; also: potency is read from the fitted curve at half-maximal effect
# Procedure, shortened: as §4
# [10] = qHTS RealTime-Glo MT Cell Viability Assay in HEK293 cells - 0 hour (AID 1224880)
# Procedure, shortened: as §3
# [11] = A CellTox Green Cytotoxicity Assay to monitor cytotoxicity in HEK293 cells - 32 hour (AID 1224881); also: nearly all actives have a fitted effect of over 40% in size
# Procedure, shortened: as §1
# [12] = A CellTox Green Cytotoxicity Assay to monitor cytotoxicity in HepG2 cells - 0 hour (AID 1224882); also: nearly all actives have a fitted effect of over 35% in size
# Procedure, shortened: as §4
# [13] = A CellTox Green Cytotoxicity Assay to monitor cytotoxicity in HepG2 cells - 32 hour (AID 1224883); also: nearly all actives have a fitted effect of over 50% in size
# Procedure, shortened: as §4
# [14] = A CellTox Green Cytotoxicity Assay to monitor cytotoxicity in HEK293 cells - 8 hour (AID 1224884); also: nearly all actives have a fitted effect of over 35% in size
# Procedure, shortened: as §1
# [15] = qHTS RealTime-Glo MT Cell Viability Assay in HepG2 cells - 16 hour (AID 1224885); also: nearly all actives have a fitted effect of over 50% in size
# Procedure, shortened: as §5
# [16] = qHTS RealTime-Glo MT Cell Viability Assay in HEK293 cells - 24 hour (AID 1224886); also: nearly all actives have a fitted effect of over 50% in size; also: potency is read from the fitted curve at half-maximal effect
# Procedure, shortened: as §2
# [17] = qHTS RealTime-Glo MT Cell Viability Assay in HEK293 cells - 8 hour (AID 1224887)
# Procedure, shortened: as §3
# [18] = A CellTox Green Cytotoxicity Assay to monitor cytotoxicity in HEK293 cells - 16 hour (AID 1224888); also: nearly all actives have a fitted effect of over 35% in size
# Procedure, shortened: as §1
# [19] = qHTS RealTime-Glo MT Cell Viability Assay in HepG2 cells - 0 hour (AID 1224889); also: nearly all actives have a fitted effect of over 50% in size
# Procedure, shortened: as §5
# [20] = A CellTox Green Cytotoxicity Assay to monitor cytotoxicity in HepG2 cells - 8 hour (AID 1224890); also: nearly all actives have a fitted effect of over 45% in size
# Procedure, shortened: as §4
smiles,measurement,setting,value
c1cnc2c(c1)ccc1cccnc12,Potency,[1],49.4 µM (active) and 43.6 µM (active) and inactive
same,Potency,[2],11 µM (active)
same,Potency,[3],inactive
same,Potency,[4],3.12 µM (active) and 7.76 µM (active) and 6.92 µM (active)
same,Potency,[5],inactive
same,Potency,[6],inactive
same,Potency,[7],inactive
same,Potency,[8],inactive
same,Potency,[9],44.1 µM (active) and inactive
same,Potency,[10],inactive
same,Potency,[11],inactive
same,Potency,[12],inactive
same,Potency,[13],inactive
same,Potency,[14],inactive
same,Potency,[15],inactive
same,Potency,[16],3.5 µM (active) and 8.71 µM (active) and 9.77 µM (active)
same,Potency,[17],inactive
same,Potency,[18],inactive
same,Potency,[19],inactive
same,Potency,[20],inactive
CCn1cc(C(=O)O)c(=O)c2cc3c(cc21)OCO3,Potency,[1],inactive
same,Potency,[2],inactive
same,Potency,[3],inactive
same,max response,[4],10.2% (inactive) and 3.68% (inactive)
same,Potency,[5],inactive
same,Potency,[6],inactive
same,Potency,[7],inactive
same,Potency,[8],inactive
same,Potency,[9],inactive
same,Potency,[10],inactive
same,Potency,[11],inactive
same,Potency,[12],inactive
same,Potency,[13],inactive
same,Potency,[14],inactive
same,Potency,[15],inactive
same,Potency,[16],inactive
same,Potency,[17],inactive
same,Potency,[18],inactive
same,Potency,[19],inactive
same,Potency,[20],inactive
OCC(O)CS (stereo not given),Potency,[1],inactive
same,Potency,[2],inactive
same,Potency,[3],inactive
same,max response,[4],14.9% (inactive) and 3.08% (inactive)
same,Potency,[5],inactive
same,Potency,[6],inactive
same,Potency,[7],inactive
same,Potency,[8],inactive
same,Potency,[9],inactive
same,Potency,[10],inactive
same,Potency,[11],inactive
same,Potency,[12],inactive
same,Potency,[13],inactive
same,Potency,[14],inactive
same,Potency,[15],inactive
same,Potency,[16],inactive
same,Potency,[17],inactive
same,Potency,[18],inactive
same,Potency,[19],inactive
same,Potency,[20],inactive

# Source: PubChem BioAssay (Tox21)
